Data: PubChem BioAssay AID1733 (National Center for Advancing Translational Sciences (NCATS), 2009)
Where “and” joins values, the source holds several entries; their conditions need not be identical. Identical values can stand only once. Results filed as inconclusive are left out. A number with no mark means an inactive call. Calls of active or inactive are those of the source. Calls follow the shape of the dose curve; as a rule, active = well fitted inhibition curve with a large enough effect; inconclusive = small, poorly fitted or top-dose-only effect; inactive = flat fitted curve, though single readings scatter.

target: Luciferin 4-monooxygenase (Photinus pyralis) (UniProt P08659); test: Counterscreen Assay for Enhancers of SMN2 Splice Variant Expression: Interaction with Luciferase Reporter; details: purified firefly luciferase, luminescence, 5 min; series mostly up to 40.3 µM; activity change, negative = inhibition: at the top concentration
Sequence (P08659 whole entry, looked up, canonical isoform): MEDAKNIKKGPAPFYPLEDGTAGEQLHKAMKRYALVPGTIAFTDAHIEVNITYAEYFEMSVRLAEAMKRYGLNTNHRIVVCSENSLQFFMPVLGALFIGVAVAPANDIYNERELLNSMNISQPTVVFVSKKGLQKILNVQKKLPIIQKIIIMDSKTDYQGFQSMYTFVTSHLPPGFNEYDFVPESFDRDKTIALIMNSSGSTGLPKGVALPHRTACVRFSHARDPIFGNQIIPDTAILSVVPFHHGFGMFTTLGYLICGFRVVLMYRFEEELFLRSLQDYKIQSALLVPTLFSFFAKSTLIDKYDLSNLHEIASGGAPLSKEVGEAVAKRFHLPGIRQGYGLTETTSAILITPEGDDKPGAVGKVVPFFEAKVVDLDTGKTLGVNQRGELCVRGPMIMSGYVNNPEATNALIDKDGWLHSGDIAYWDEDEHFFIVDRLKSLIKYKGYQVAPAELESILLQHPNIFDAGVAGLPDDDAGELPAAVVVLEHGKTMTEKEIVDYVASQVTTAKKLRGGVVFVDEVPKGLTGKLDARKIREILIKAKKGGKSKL
Source text: NIH Chemical Genomics Center [NCGC] NIH Molecular Libraries Probe Production centers Network [MLPCN] MLPCN Grant: R03 MH084179-01 Assay Submitter (PI): Elliot Androphy NCGC Assay Overview: Spinal muscular atrophy (SMA) is caused by insufficient levels of the survival motor neuron protein SMN. The SMN locus on chromosome 5q13 contains two inverted copies of SMN called SMN1 and SMN2 which are 99% identical at the amino acid level. SMN1 is a fully functional protein and SMN2 skips exon 7 90% of the time. Skipping of exon 7 produces non-functional protein product. 10% of the SMN2 protein includes exon 7 and is fully functional. In the SMA disease state, mutations in the SMN1 locus are the cause of the disease state. Because only 10% of SMN2 is of the fully functional form, it is not sufficient to overcome the deficiency produced by the loss of the SMN1 product. A therapy that either increases the amount of SMN2 product made increases the inclusion of exon 7 has been proposed for the treatment of SMA. We have designed an assay to identify small molecules that can increase the amount of functional SMN2 product by appending a luciferase reporter gene after the native SMN2 gene, such that inclusion of exon 7 in the expressed product places the luciferase sequence in frame, thus generating functional luciferase enzyme. One potential source of false positives in the primary screening assay is stabilization of the reporter luciferase via direct binding. This assay attempts to identify such compounds by screening directly for luciferase activity in the absence of the cellular system.
NCGC Assay Protocol Summary: The primary screen utilizes a luciferase reporter gene assay, combining the promoter and splicing based cassettes in tandem with the major portion of the native SMN1 cDNA, and then transfected into HEK293 cells. Compounds that modulate luciferase signal presumably modulate expression of […]. In this assay, we utilize purified firefly luciferase in lieu of a cellular reporter to identify compounds interacting directly with luciferase in the primary screen. Sequence, Parameter, Value, Description (1) Reagent, 2.5 uL, Enzyme in buffer (note A) (2) Compound, 23 nL, From stock solutions (3) Time, 5 minutes, Room temp (4) Reagent#2.5 ul, Luciferase detection reagent (note B) (5) Detector, 1 sec integrate, Luminescent read on Viewlux (note C) Sigma enzyme (1 mg) considered to be MW 61,000 diluted in 357 ul assay buffer to 50 uM stock. A - Enzyme and buffer consists of 50 mM Tris-acetate pH 7.6, 10 mM Mg acetate 0.05% BSA, 0.01% Tween and 5 nM firefly luciferase B - Detection reagent = britelite plus diluted 1:10 in PBS C - Viewlux settings were 1 second integration medium sensitivity Keywords: Spinal muscular atrophy, SMA, SMN2, high throughput screening, MLSMR, MLPCN, NIH Roadmap, qHTS and NCGC

Row | Structure (SMILES) | activity change, negative = inhibition | Potency
1 | COc1ccc(-c2csc(N3CCC(C(N)=O)(N4CCCCC4)CC3)n2)cc1 | -7.05% | 
2 | COc1ccc(-c2csc(N3CCC(c4ccccc4)CC3)n2)cc1 | 27.4% | 
3 | Cc1ccc(C2c3c(oc4ccccc4c3=O)C(=O)N2CCCN2CCOCC2)o1 (centres undefined) |  | 12.6 µM (active)
4 | FC(F)(F)c1cccc(Oc2nc(-c3ccccc3)nnc2C(F)(F)F)c1 |  | 8.91 µM (active)
5 | CCOC(=O)c1c(-c2cccc(C)c2)csc1NC(=O)c1c(-c2ccccc2)noc1C | -9.91% [at 48.7 pM] | 
6 | O=C(NCc1cccs1)C(=O)NCC1OCCCN1S(=O)(=O)c1ccccc1 (centres undefined) | 14.3% [at 48.7 pM] | 
7 | CC(/C=C/C(=O)NO)=C\[C@@H](C)C(=O)c1ccc(N(C)C)cc1 | 8.8% [at 51 µM] | 
8 | O=C(NCCc1cn2ccsc2n1)c1cccs1 | -9.66% [at 48.7 pM] | 
9 | O=C1CCC(C(=O)Nc2cccc3ccccc23)N1 (centres undefined) | 7.8% [at 48.7 pM] | 
10 | Nn1c(SCC(=O)NCCC2=CCCCC2)nnc1C1CCCCC1 | 2.17% [at 48.7 pM] | 
11 | COC(=O)C1=C(CN2CCc3ccccc32)NC(=O)NC1c1cc(C)ccc1C (centres undefined) | 18.7% [at 48.7 pM] | 
12 | OCCCNc1nc(-c2ccc(Cl)cc2)nnc1-c1ccccc1 | -19.6% | 
13 | Clc1ccc(-c2nnc(-c3ccccc3)nc2N2CCSCC2)cc1 |  | 11.2 µM (active)
14 | Cc1ccc(C(=O)Cn2c3c(sc2=N)CCCC3)cc1 |  | 126 nM (active) and 100 nM (active)
15 | O=[N+]([O-])c1ccc(-c2nnc(-c3ccccc3)c(NCCCO)n2)cc1 |  | 11.2 µM (active)
16 | OCCCNc1nc(-c2ccc(Br)cc2)nnc1-c1ccc(Cl)cc1 | -2.32% | 
17 | O=S(=O)(NC1CCCc2ccccc21)c1cnc[nH]1 (centres undefined) | 3.43% [at 48.7 pM] | 
18 | c1ccc(-c2nnc(-c3ccccc3)c(-c3c[nH]c4ccccc34)n2)cc1 | 3.91% | 
19 | NC(=O)C1(N2CCCCC2)CCN(c2nc(-c3ccc(Br)cc3)cs2)CC1 | -6.31% | 
20 | FC(F)(F)c1nnc(-c2ccccc2)nc1Oc1ccccc1 |  | 11.2 µM (active)
21 | CN(C)CCCN(C(=O)c1cccs1)c1nc(-c2ccccc2)cs1 | -21.8% | 
22 | CCC(=O)n1nc(NCc2ccccc2OC)nc1NCc1ccccc1OC | -6.75% [at 48.7 pM] | 
23 | Cc1ccc(-c2csc(N3CCC(NS(=O)(=O)c4ccc5c(c4)OCCO5)CC3)n2)cc1 | 23.9% | 
24 | O=C(Nc1nc(-c2ccc3ccccc3c2)cs1)C1CCN(S(=O)(=O)c2cccs2)CC1 | 1.13% | 
